# Reference: the supplement of paper PMC9477273
# Test system: DRIVER-selected RNA biosensor (aptazyme) pool
# Assay: maximum fold change of ribozyme cleavage across biosensor pool versus no-compound control; higher = stronger biosensor response (ligand inhibits cleavage)
# Conditions: 10 µM
# Experimental: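 CleaveSeq: a pool of resynthesized hammerhead-ribozyme RNA biosensors (sTRSV scaffold with randomized loops, 1,730 sequences) was T7-transcribed at 37 °C for 15-30 min with a single compound at 10 µM. Cleaved and uncleaved products were counted by NGS, and fold change of cleavage was computed against the DMSO-only condition. The value is the maximum fold change of cleavage over all biosensors in the pool. About 255 compounds were tested individually.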
row,SMILES,maximum fold change
1,COc1ccc(C=C2C(=O)c3ccccc3C2=O)cc1O,4.65
2,COc1ccc(-c2cn3c4ccccc4n(N)c3n2)cc1OC,3.73
3,CCOC(=O)c1ccc(S(=O)(=O)N2CCOCC2)cc1,1.53
4,CCc1ccc(C2c3c(-c4ccccc4O)n[nH]c3C(=O)N2CC2CCCO2)cc1 (stereo not given),1.83
5,O=C1C2CC=C(Cl)CC2C(=O)N1CCO (stereo not given),3.4
6,COCCNC(=O)/C(C#N)=C/c1c(Oc2ccccc2Cl)nc2ccccn2c1=O,2.74
7,Cc1cc(C2C(=O)c3ccccc3C2=O)nc2ccccc12,11.3
8,CCOc1ccccc1CNC(=O)c1ccc(CS(=O)Cc2ccc(Cl)cc2)o1 (stereo not given),4.15
9,CCOc1ccc2c(c1)[N+](C)=C(/C=C/c1ccc(C(=O)OC)cc1)C2(C)C,2.67
10,Cc1[nH]c2ccccc2c1/C=C1\C(=N)N2N=C(N3CCC(C)CC3)SC2=NC1=O,3.17
11,O=c1c2cccnc2n(Cc2ccc(Cl)cc2)c(=O)n1CCc1ccccc1,2.13
12,COc1ccc(cc1)C1=N/C(=Cc2cc(OC)ccc2OC)/C(=O)O1,1.9
13,COc1ccc(Br)cc1CNCc1sc(C(=O)O)cc1C,3.28
14,C=Cc1ccc(Cn2c(C)c(CNCc3ccc(CC)cc3)c(C(=O)O)c2C)cc1,3.37
15,CCOC(=O)c1cnc2c(OC)cccc2c1NCCCN(CC)CC,6.68
16,COc1ccc(C(=O)Cc2cc3cccc(OC)c3oc2=O)cc1,1.82
17,CCOC(=O)c1sc2nc(C)nc(NCc3ccccc3OC)c2c1C,4.59
18,COc1ccc(S(=O)(=O)N2CCCN(CC(=O)C(C)(C)C)CC2)cc1,2.33
19,CCN1CCN(CCCNC(=O)c2ccc3c(c2)NC(=O)/C(=C/C(=O)c2ccc(OC)cc2)N3)CC1,8.68
20,COc1ccccc1OCC(O)Cn1c[n+](C)c2cc(C)c(C)cc21 (stereo not given),3.47

row,SMILES,maximum fold change
1,N#C/C(=Cc1c(Oc2ccc(c(c2)C)Cl)nc2n(c1=O)cccc2)/C(=O)N1CCCCC1,2.6
2,CC(NC(=O)C1CCC(CNS(=O)(=O)c2ccccc2)CC1)c1ccccc1 (stereo not given),2.1
3,Cc1ccc(OCC(=O)N(Cc2ccccc2F)C2CCS(=O)(=O)C2)cc1C (stereo not given),2.91
4,Cc1nn2c(-c3ccco3)nnc2c2ccccc12,8.73
5,COc1ccc(cc1C1=N/C(=CNc2ccccn2)/C(=O)O1)Cl,6.85
6,Cc1ccc(-c2noc(CCC(=O)NCc3ccc(F)cc3Cl)n2)cc1,3.35
7,Cc1oc2ncn3c(C)nnc3c2c1C(=O)NC1CC1,2.62
8,O=C(NC1CCN(Cc2ccccc2)CC1)c1cc2c(=O)oc3ccccc3c2s1,7.21
9,Cc1cccc(-c2nc3n(n2)C(c2ccccc2Cl)C2=C(CC(C)(C)CC2=O)N3)c1 (stereo not given),1.83
10,Cc1ccc(C(=O)N(Cc2ccccc2F)C2CCS(=O)(=O)C2)cc1 (stereo not given),2.6
11,CC(C)c1ccc(C2c3c(-c4ccccc4O)n[nH]c3C(=O)N2CCCO)cc1 (stereo not given),2.85
12,COc1ccc(/C=C2N=C(c3ccc(Cl)c(Cl)c3)OC2=O)cc1,2.84
13,COCCN1C(=O)c2ccccc2C(C(=O)N2CCC(C)CC2)C1c1cn(C)c2ccccc12 (stereo not given),4.72
14,COC(=O)/C(C#N)=C/c1c(Oc2ccccc2Cl)nc2ccccn2c1=O,3.58
15,CCOC(=O)c1cnc2c(C)c(Cl)ccc2c1NCCCN1CCOCC1,12.1
16,O=C(Cn1ncn2nc(-c3cccs3)cc2c1=O)N1CCN(c2ccccn2)CC1,3.03
17,CS(=O)(=O)c1ccc2nc(NC(=O)c3cc4ccccc4o3)sc2c1,7.28
18,CC1(C)CC(=O)C(=Cc2c[nH]c3ccccc23)C(=O)C1,2.44
19,Cc1cc(NC(=O)CSc2nnc(-c3ccc(C)c(C)c3)o2)no1,2.25
20,CCOC(=O)C1=C(C)NC(=S)NC1c1ccc(O)c(OC)c1 (stereo not given),3.37
